Test results reported in PubChem BioAssay (NCATS).
Values joined by “and” are separate entries in the source; they are usually repeats but may differ in a detail not shown here. Equal values may be shown once. Records with an inconclusive call do not appear. A call without a number means that no potency is given here. Unmarked numbers belong to inactive results. Active and inactive are the calls of the source. Unless noted, the call rests on the fitted dose curve; in most records, active means well fitted curve in the direction sought with a large enough effect; inconclusive means small, poorly fitted or top-dose-only effect, or another doubt; inactive means no such curve, though single readings can be large; an effect the other way counts as inactive or inconclusive.

How the values were obtained:
[1] = biological target: Voltage-gated inwardly rectifying potassium channel KCNH2 (Homo sapiens) (UniProt Q12809); test: qHTS Assay for Small Molecule Inhibitors of the Human hERG Channel Activity (AID 588834);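 further: lower thallium flux fluorescence means stronger hERG block; nearly all actives have a fitted effect of over 50% in size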; further: potency means the concentration at half of the fitted maximal effect
Chain of Voltage-gated inwardly rectifying potassium channel KCNH2 (Homo sapiens) (Q12809 whole entry, looked up): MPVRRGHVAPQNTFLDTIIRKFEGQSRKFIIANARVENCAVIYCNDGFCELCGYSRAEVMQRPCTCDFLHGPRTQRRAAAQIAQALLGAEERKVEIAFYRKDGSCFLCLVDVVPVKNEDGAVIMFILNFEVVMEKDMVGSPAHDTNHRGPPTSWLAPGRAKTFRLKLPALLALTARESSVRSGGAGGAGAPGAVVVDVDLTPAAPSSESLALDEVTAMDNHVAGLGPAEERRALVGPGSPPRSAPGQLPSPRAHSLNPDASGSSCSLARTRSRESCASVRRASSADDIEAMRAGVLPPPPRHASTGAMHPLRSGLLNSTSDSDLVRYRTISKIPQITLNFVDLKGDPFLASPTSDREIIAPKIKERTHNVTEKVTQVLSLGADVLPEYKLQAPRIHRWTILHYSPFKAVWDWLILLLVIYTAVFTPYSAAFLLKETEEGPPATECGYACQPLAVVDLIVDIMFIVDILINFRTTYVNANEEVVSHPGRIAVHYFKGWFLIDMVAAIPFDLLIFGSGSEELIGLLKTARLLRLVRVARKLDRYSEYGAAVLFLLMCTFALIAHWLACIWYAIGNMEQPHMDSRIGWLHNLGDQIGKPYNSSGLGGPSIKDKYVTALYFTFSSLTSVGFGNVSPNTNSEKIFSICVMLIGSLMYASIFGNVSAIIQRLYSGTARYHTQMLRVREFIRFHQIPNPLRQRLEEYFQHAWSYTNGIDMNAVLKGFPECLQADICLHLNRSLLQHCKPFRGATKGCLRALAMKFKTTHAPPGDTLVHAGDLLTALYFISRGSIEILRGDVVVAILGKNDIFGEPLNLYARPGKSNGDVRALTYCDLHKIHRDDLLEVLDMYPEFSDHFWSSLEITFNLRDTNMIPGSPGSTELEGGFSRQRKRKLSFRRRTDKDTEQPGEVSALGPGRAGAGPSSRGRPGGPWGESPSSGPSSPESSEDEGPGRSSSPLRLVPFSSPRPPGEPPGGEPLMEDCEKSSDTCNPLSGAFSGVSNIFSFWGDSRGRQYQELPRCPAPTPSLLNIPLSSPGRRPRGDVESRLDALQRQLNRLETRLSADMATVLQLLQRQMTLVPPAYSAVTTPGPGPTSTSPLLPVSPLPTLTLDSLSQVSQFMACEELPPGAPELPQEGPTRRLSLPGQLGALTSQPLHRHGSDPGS
Outline: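 U2OS cells transduced with hERG via BacMam (MOI ~100), plated 2000/well, loaded with FluxOR thallium dye, compound ~10 min, then stimulation buffer; fluorescence decrease read kinetically; AC50 from Hill fits.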

[2] = biological target: Luciferin 4-monooxygenase (Photinus pyralis) (UniProt P08659); test: Biochemical firefly luciferase enzyme assay for NPC (AID 624030); further: nearly all actives have a fitted effect of over 70% in size; further: potency means the concentration at half of the fitted maximal effect
Chain of Luciferin 4-monooxygenase (Photinus pyralis) (P08659 whole entry, looked up): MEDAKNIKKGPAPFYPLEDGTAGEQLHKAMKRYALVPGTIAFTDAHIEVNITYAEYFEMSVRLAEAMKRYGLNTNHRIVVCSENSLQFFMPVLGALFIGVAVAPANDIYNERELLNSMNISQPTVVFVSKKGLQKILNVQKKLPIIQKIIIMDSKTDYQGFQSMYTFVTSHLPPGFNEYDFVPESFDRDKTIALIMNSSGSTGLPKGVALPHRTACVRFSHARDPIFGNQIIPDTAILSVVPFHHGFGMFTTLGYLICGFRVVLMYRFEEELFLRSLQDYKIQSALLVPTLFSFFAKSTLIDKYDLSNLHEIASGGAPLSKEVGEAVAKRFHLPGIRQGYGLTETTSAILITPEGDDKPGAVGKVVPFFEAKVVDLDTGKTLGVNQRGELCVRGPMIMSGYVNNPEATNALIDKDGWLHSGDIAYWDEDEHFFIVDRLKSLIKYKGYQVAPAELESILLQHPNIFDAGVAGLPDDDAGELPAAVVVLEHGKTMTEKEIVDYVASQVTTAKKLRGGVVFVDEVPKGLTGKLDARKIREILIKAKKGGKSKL
Outline: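 Counter-screen for direct inhibition of the luciferase enzyme by approved-drug library compounds, run at 10 nM enzyme in 50 mM Tris acetate (final). Luminescence was read within 5 min of enzyme-buffer addition and normalized to PTC124 versus DMSO (0%).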

[3] = S16 Schwann cell viability assay (CellTiter-Glo assay) (AID 624031); further: nearly all actives have a fitted effect of over 70% in size; further: potency means the concentration at half of the fitted maximal effect
Outline: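 This viability control uses native rat S16 Schwann cells grown in DMEM plus 10% FBS. After a 24 h compound treatment at 37 °C, CellTiter-Glo luminescence reports ATP content, scaled against DMSO-treated and cell-free wells.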

[4] = S16 Schwann cell PMP22 intronic element firefly luciferase assay (AID 624032); further: nearly all actives have a fitted effect of over 30% in size; further: potency means the concentration at half of the fitted maximal effect
Outline: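 Rat S16 Schwann cells stably carrying a PMP22 intronic element-driven Fluc reporter were seeded overnight, then exposed to compounds for 24 h at 37 °C. Luminescence was normalized to PTC124 (positive control) and DMSO (0% activity).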

[5] = S16 Schwann cell PMP22 intronic element beta-lactamase assay (AID 624044; calls by dose curve; further: nearly all actives have a fitted effect of over 15% in size; further: potency means the concentration at half of the fitted maximal effect)
Outline: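 Rat S16 Schwann cells with beta-Lac driven by a PMP22 intronic element, compound-treated 24 h at 37 °C. LiveBLAzer FRET B/G read: 460 nm normalized to potassium clavulanate vs DMSO; 535 nm FRET as viability; concentration-effect curves classified.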

[6] = qHTS assay for small molecule activators of the p53 signaling pathway (AID 651743; active means well fitted activation curve with a large enough effect in the signal ratio, not every such curve was filed as active; the % refers to the signal ratio; further: potency means the concentration at half of the fitted maximal effect; on activation: series mostly up to about 92 µM); details: HCT-116 p53RE-bla, beta-lactamase FRET ratio, 16 h; activation: stronger effect = higher value
Outline: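 p53RE-bla HCT-116 cells with a stably integrated beta-lactamase reporter under p53 response elements were plated, rested 5 hours at 37 C/5% CO2, then exposed to compounds in DMSO for 16 hours at 37 C. LiveBLAzer B/G FRET substrate was read after 2 hours at room temperature.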

[7] = qHTS assay for small molecule activators of the nuclear factor-kappa B (NF-kB) signaling pathway (AID 651749; active means well fitted activation curve with a large enough effect in the signal ratio; the % refers to the signal ratio; further: series mostly up to about 77 µM); details: NF-kB-bla ME-180 cells, beta-lactamase FRET ratio, 16 h; stronger effect = higher value
Outline: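 ME-180 cells stably carrying a beta-lactamase reporter under an NF-kB response element were exposed to compound or DMSO vehicle for 16 hr at 37C, 5% CO2. Pathway activation was read by FRET, since reporter expression disrupts FRET.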

[8] = qHTS assay for small molecule disruptors of the mitochondrial membrane potential - 1 hr assay (AID 651754; calls by dose curve; further: nearly all actives have a fitted effect of over 35% in size)
Outline: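 Steps: seed HepG2 cells and let attach overnight; pin-transfer compound or vehicle; incubate 1 hr at 37C; add Mito-MPS dye for 30 min; read two-channel fluorescence for monomer and aggregate forms.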

[9] = qHTS assay for small molecule disruptors of the mitochondrial membrane potential - 5 hr assay (AID 651755; calls by dose curve; further: nearly all actives have a fitted effect of over 40% in size)
Outline: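 HepG2 cells, attached overnight at 37C, were exposed to compound or DMSO for 5 hr at 37C, 5% CO2. Mito-MPS dye was then added for 30 min, and fluorescence read at 490/535 nm (monomers) and 540/590 nm (aggregates).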

[10] = biological target: Tumor necrosis factor (Homo sapiens) (UniProt P01375); test: qHTS assay to identify small molecules that stimulate Tumor Necrosis Factor-alpha (TNF-alpha) secretion (AID 651757; active means well fitted curve in the direction sought with a large enough effect in the signal ratio; the % refers to the signal ratio)
Chain of Tumor necrosis factor (Homo sapiens) (P01375 whole entry, looked up): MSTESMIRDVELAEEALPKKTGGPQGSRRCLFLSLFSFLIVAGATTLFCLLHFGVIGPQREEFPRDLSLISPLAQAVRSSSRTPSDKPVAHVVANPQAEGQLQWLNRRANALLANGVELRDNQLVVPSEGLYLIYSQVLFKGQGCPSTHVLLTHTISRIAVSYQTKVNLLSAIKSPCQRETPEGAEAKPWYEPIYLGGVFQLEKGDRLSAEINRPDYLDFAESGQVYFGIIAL
Outline: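 Secreted TNF-alpha from compound-treated THP-1 cells (17 hrs, 37 C) was quantified with a homogeneous time-resolved fluorescence antibody assay.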

O=C1CSC2(CCN(CCCN3c4ccccc4Sc4ccc(Cl)cc43)CC2)N1
Potency [1]: 7.08 µM (active)
Potency [2]: inactive
Potency [3]: 32.2 µM (active)
Potency [4]: 32.2 µM (active)
Potency [5]: inactive

CCNC(=O)[C@@H]1CCCN1C(=O)[C@H](CCCN=C(N)N)NC(=O)[C@H](CC(C)C)NC(=O)[C@@H](Cc1c[nH]c2ccccc12)NC(=O)[C@H](Cc1ccc(O)cc1)NC(=O)[C@H](CO)NC(=O)[C@H](Cc1c[nH]c2ccccc12)NC(=O)[C@H](Cc1cnc[nH]1)NC(=O)[C@@H]1CCC(=O)N1
Potency [1]: 2.51 µM (active)
Potency [2]: inactive
Potency [3]: 6.42 µM (active)
Potency [5]: 22.4 µM (active)

CO[C@H](C(=O)[C@@H](O)[C@@H](C)O)C1Cc2cc3cc(O[C@H]4C[C@@H](O[C@H]5C[C@@H](O)[C@H](O)[C@@H](C)O5)[C@@H](O)[C@@H](C)O4)c(C)c(O)c3c(O)c2C(=O)[C@H]1O[C@H]1C[C@@H](O[C@H]2C[C@@H](O[C@H]3C[C@](C)(O)[C@H](O)[C@@H](C)O3)[C@H](O)[C@@H](C)O2)[C@H](O)[C@@H](C)O1 (stereo not given in full)
Potency [1]: inactive
Potency [2]: inactive
Potency [3]: inactive
Potency [5]: 22.4 µM (active)

Nc1c(N=Nc2ccc(-c3ccc(N=Nc4cc(S(=O)(=O)O)c5ccccc5c4N)cc3)cc2)cc(S(=O)(=O)O)c2ccccc12
Potency [1]: inactive
Potency [2]: 32.2 µM (active)
Potency [3]: inactive
Potency [5]: inactive

Cc1c(C)c2c(c(C)c1O)CC[C@@](C)(CCC[C@@H](C)CCC[C@@H](C)CCCC(C)C)O2
Potency [1]: inactive
Potency [2]: inactive
Potency [3]: inactive
Potency [5]: inactive

CCOC(C)=O
Potency [1]: inactive
Potency [2]: inactive
Potency [3]: inactive
Potency [4]: inactive
Potency [5]: inactive
activation [6]: -1.83%
activation [7]: -0.483%
outcome [8]: inactive
outcome [9]: inactive
outcome [10]: inactive

COC(=O)C1=C(C#N)NC(C)=C(C(=O)OC(C)C)C1c1cccc([N+](=O)[O-])c1 (stereo not given)
Potency [1]: inactive
Potency [2]: inactive
Potency [3]: inactive
Potency [4]: 16.1 µM (active)

CC1=C(/C=C/C(C)=C/C=C/C(C)=C/C=C/C=C(C)/C=C/C=C(C)/C=C/C2=C(C)C(=O)CCC2(C)C)C(C)(C)CCC1=O
Potency [1]: inactive
Potency [2]: inactive
Potency [3]: inactive
Potency [5]: inactive

CCCCCCCCCCCC[n+]1ccc2ccccc2c1
Potency [1]: 3.16 µM (active)
Potency [2]: inactive
Potency [3]: 16.1 µM (active)
Potency [5]: 19.9 µM (active)

COc1ccc2c3c1O[C@H]1C[C@@H](O)C=C[C@@]31CCN(C)C2
Potency [1]: inactive
Potency [2]: inactive
Potency [3]: inactive
Potency [5]: inactive

NC(=O)c1ncn(C2OC(CO)C(O)C2O)n1 (stereo not given)
Potency [1]: inactive
Potency [2]: inactive
Potency [3]: inactive
Potency [5]: inactive

COC(=O)[C@H]1[C@H]2C[C@@H]3c4[nH]c5ccccc5c4CCN3C[C@H]2C[C@@H](OC(=O)c2cc(OC)c(OC)c(OC)c2)[C@@H]1OC
Potency [1]: 0.355 µM (active)
Potency [2]: inactive
Potency [3]: 5.1 µM (active)
Potency [5]: 3.98 µM (active)

O=CCCCC=O
Potency [1]: inactive
Potency [2]: inactive
Potency [3]: inactive
Potency [4]: inactive
Potency [5]: inactive
Potency [6]: 35.5 µM (active)
activation [7]: 3.18%
outcome [8]: inactive
outcome [9]: inactive
outcome [10]: inactive

CC1=CCC(C(C)(C)O)CC1 (stereo not given)
Potency [1]: inactive
Potency [2]: inactive
Potency [3]: inactive
Potency [4]: inactive
Potency [5]: inactive
activation [6]: -5.6%
activation [7]: -1.34%

O=S(=O)(O)O
Potency [1]: inactive
Potency [2]: inactive
Potency [3]: inactive
Potency [4]: inactive
Potency [5]: inactive
outcome [8]: inactive
outcome [9]: inactive
outcome [10]: inactive

CCCCC/C=C\C/C=C\CCCCCCCC(=O)O
Potency [1]: inactive
Potency [2]: inactive
Potency [4]: inactive
Potency [5]: inactive
activation [6]: 1.23% and -4.95%
outcome [8]: inactive
outcome [9]: inactive
outcome [10]: inactive

IC(I)I
Potency [1]: inactive
Potency [3]: inactive
Potency [5]: inactive
activation [6]: -2.94% and -3.68%
outcome [10]: inactive

CCN(CC)Cc1cc(Nc2ccnc3cc(Cl)ccc23)ccc1O
Potency [2]: inactive
Potency [3]: inactive

CC1(C)C(C=C(Cl)Cl)C1C(=O)OCc1cccc(Oc2ccccc2)c1 (stereo not given)
Potency [1]: inactive
Potency [3]: inactive
Potency [5]: inactive
activation [6]: -1.26% [middle of 4 runs]

O=C(Nc1cccc(C(F)(F)F)c1)c1cc(Br)cc(Br)c1O
Potency [1]: inactive
Potency [2]: 7.21 µM (active)
Potency [4]: inactive

CC1=C2[C@@H]([C@H](C)CC[C@H]2/C=C(\C)C(=O)O)[C@H](O)C1
Potency [1]: inactive
activation [6]: -3.64%
activation [7]: -0.741%
outcome [8]: inactive
outcome [9]: inactive
outcome [10]: inactive

CC(NNC(=O)c1ccccc1)c1ccccc1 (stereo not given)
Potency [1]: inactive
Potency [3]: inactive
Potency [4]: inactive
Potency [5]: inactive

O=S(=O)(O)c1cc(O)c2c(N=Nc3ccc(Nc4ccccc4)c4c(S(=O)(=O)O)cccc34)cc(S(=O)(=O)O)cc2c1
Potency [1]: inactive
Potency [2]: 32.2 µM (active)
Potency [5]: inactive
